What was measured:
[1] = target: Serine/threonine-protein kinase MARK2 (Homo sapiens) (UniProt Q7KZI7); details: at 1 µM
[2] = target: PAS domain-containing serine/threonine-protein kinase (Homo sapiens) (UniProt Q96RG2); details: at 0.1 µM
[3] = target: PAS domain-containing serine/threonine-protein kinase (Homo sapiens) (UniProt Q96RG2); details: at 1 µM
[4] = target: Phosphorylase b kinase gamma catalytic chain, skeletal muscle/heart isoform (Homo sapiens) (UniProt Q16816); details: at 0.1 µM
Phosphorylase b kinase gamma catalytic chain, skeletal muscle/heart isoform (Homo sapiens), sequence (Q16816 whole entry, looked up, canonical isoform): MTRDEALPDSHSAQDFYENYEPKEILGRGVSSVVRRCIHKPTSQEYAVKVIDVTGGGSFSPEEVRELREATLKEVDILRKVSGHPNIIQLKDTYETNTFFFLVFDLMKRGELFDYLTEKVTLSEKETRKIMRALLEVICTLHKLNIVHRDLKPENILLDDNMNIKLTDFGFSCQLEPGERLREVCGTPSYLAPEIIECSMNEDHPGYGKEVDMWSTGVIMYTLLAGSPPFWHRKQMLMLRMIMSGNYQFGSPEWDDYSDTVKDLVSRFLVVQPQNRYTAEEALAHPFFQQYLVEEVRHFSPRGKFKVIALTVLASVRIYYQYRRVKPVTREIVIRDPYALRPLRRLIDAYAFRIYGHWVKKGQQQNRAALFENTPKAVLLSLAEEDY

[5] = target: Phosphorylase b kinase gamma catalytic chain, skeletal muscle/heart isoform (Homo sapiens) (UniProt Q16816); details: at 1 µM
[6] = target: T1, Phosphorylase b kinase gamma catalytic chain, liver/testis isoform (Homo sapiens) (UniProt P15735); details: at 0.1 µM
T1 sequence (whole entry): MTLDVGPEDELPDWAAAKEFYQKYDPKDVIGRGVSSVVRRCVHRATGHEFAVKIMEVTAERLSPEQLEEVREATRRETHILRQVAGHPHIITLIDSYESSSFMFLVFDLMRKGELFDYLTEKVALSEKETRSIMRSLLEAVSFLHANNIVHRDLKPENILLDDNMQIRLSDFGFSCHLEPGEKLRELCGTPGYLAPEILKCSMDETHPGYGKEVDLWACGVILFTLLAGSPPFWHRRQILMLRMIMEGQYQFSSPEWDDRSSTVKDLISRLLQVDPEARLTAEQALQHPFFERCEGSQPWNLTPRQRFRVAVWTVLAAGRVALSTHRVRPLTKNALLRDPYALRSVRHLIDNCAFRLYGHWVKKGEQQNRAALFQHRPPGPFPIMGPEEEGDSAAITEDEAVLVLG

[7] = target: T1, Phosphorylase b kinase gamma catalytic chain, liver/testis isoform (Homo sapiens); details: at 1 µM
[8] = target: Serine/threonine-protein kinase pim-1 (Homo sapiens) (UniProt P11309); details: at 0.1 µM
Serine/threonine-protein kinase pim-1 (Homo sapiens), sequence (P11309 whole entry, looked up): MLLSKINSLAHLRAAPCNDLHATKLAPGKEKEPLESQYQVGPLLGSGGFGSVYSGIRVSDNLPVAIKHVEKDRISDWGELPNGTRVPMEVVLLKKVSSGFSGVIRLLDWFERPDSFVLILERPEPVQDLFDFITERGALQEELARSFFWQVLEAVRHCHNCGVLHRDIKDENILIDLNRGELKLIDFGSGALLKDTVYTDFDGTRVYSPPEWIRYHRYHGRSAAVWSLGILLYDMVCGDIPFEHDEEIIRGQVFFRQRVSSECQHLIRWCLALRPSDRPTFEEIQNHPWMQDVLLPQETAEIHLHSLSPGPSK

[9] = target: Serine/threonine-protein kinase pim-1 (Homo sapiens) (UniProt P11309); details: at 1 µM
[10] = target: Serine/threonine-protein kinase pim-2 (Homo sapiens) (UniProt Q9P1W9); details: at 0.1 µM
Serine/threonine-protein kinase pim-2 (Homo sapiens), sequence (Q9P1W9 whole entry, looked up): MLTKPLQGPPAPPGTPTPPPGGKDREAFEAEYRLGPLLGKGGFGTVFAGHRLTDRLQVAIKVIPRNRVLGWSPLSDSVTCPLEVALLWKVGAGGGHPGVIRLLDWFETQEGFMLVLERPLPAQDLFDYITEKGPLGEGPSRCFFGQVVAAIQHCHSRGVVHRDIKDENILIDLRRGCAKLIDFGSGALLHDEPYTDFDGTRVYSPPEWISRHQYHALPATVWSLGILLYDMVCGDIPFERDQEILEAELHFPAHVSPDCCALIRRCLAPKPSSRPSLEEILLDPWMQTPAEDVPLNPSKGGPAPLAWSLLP

[11] = target: Serine/threonine-protein kinase pim-2 (Homo sapiens) (UniProt Q9P1W9); details: at 1 µM
[12] = target: Serine/threonine-protein kinase pim-3 (Homo sapiens) (UniProt Q86V86); details: at 0.1 µM
[13] = target: Serine/threonine-protein kinase pim-3 (Homo sapiens) (UniProt Q86V86); details: at 1 µM
[14] = target: T2, MAP kinase-activated protein kinase 5 (Homo sapiens) (UniProt Q8IW41); details: at 0.1 µM
T2 sequence (whole entry): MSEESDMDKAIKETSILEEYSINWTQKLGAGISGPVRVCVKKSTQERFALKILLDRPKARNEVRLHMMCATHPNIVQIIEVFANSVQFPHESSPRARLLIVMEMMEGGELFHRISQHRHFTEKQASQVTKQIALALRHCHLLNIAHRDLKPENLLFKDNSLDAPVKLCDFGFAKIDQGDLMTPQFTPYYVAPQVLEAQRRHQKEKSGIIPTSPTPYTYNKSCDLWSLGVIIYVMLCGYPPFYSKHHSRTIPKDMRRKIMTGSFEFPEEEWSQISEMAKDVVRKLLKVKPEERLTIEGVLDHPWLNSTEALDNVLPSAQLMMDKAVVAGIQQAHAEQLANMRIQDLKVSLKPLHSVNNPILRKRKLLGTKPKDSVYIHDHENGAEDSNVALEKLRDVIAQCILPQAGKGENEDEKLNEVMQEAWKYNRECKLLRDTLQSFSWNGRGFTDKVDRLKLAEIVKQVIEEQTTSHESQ

[15] = target: T2, MAP kinase-activated protein kinase 5 (Homo sapiens); details: at 1 µM
[16] = target: Serine/threonine-protein kinase SIK1 (Homo sapiens) (UniProt P57059); details: at 0.1 µM
[17] = target: Serine/threonine-protein kinase SIK1 (Homo sapiens) (UniProt P57059); details: at 1 µM
[18] = target: Serine/threonine-protein kinase SIK2 (Homo sapiens) (UniProt Q9H0K1); details: at 0.1 µM
Serine/threonine-protein kinase SIK2 (Homo sapiens), sequence (Q9H0K1 whole entry, looked up): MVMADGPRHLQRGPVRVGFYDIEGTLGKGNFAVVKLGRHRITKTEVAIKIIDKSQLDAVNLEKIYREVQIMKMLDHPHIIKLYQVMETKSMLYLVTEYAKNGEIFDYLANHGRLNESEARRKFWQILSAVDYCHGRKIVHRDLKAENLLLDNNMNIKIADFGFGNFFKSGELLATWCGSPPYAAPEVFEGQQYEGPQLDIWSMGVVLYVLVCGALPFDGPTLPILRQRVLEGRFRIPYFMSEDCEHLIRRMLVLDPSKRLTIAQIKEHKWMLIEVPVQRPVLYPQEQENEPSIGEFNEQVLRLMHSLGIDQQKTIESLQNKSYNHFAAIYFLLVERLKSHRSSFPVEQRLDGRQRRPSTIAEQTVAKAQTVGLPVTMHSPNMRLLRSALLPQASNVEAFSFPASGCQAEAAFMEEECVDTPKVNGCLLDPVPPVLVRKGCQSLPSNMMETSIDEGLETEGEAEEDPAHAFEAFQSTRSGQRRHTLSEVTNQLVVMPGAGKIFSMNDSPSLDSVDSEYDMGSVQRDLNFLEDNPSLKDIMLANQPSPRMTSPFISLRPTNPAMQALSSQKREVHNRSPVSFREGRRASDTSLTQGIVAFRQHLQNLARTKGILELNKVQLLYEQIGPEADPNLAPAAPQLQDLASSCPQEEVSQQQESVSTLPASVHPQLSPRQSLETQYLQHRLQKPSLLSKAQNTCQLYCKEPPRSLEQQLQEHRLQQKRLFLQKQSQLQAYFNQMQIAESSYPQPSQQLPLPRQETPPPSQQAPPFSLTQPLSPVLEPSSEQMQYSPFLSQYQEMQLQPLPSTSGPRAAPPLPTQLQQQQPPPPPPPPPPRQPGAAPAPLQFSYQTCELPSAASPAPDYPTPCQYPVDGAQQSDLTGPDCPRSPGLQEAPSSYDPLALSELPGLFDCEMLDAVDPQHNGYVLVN

[19] = target: Serine/threonine-protein kinase SIK2 (Homo sapiens) (UniProt Q9H0K1); details: at 1 µM
[20] = target: T3, Serine/threonine-protein kinase TBK1 (Homo sapiens) (UniProt Q9UHD2); details: at 0.1 µM;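 also: values are the mean TBK1 inhibition, taken from the GSK PKIS screening data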
T3 sequence (whole entry): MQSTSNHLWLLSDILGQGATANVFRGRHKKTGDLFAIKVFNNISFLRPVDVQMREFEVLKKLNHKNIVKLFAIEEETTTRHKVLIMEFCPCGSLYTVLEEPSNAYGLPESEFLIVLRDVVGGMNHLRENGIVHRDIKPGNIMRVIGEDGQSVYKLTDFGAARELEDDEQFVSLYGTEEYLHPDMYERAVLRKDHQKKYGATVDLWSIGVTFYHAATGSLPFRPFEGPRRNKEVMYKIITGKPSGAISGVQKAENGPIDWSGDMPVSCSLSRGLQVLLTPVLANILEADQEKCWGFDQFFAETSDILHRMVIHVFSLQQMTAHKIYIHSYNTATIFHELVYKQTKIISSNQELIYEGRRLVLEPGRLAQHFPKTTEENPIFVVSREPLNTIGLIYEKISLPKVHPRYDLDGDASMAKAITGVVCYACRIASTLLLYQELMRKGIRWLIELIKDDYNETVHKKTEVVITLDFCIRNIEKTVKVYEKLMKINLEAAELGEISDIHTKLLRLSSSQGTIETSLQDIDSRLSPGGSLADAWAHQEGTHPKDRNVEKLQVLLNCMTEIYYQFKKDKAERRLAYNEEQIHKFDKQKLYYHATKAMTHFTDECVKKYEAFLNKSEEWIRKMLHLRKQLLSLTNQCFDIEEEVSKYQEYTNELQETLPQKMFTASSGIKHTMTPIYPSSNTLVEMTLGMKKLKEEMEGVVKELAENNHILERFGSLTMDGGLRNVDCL

PAS domain-containing serine/threonine-protein kinase (Homo sapiens), sequence (Q96RG2 whole entry, the tested form may be a part, canonical isoform): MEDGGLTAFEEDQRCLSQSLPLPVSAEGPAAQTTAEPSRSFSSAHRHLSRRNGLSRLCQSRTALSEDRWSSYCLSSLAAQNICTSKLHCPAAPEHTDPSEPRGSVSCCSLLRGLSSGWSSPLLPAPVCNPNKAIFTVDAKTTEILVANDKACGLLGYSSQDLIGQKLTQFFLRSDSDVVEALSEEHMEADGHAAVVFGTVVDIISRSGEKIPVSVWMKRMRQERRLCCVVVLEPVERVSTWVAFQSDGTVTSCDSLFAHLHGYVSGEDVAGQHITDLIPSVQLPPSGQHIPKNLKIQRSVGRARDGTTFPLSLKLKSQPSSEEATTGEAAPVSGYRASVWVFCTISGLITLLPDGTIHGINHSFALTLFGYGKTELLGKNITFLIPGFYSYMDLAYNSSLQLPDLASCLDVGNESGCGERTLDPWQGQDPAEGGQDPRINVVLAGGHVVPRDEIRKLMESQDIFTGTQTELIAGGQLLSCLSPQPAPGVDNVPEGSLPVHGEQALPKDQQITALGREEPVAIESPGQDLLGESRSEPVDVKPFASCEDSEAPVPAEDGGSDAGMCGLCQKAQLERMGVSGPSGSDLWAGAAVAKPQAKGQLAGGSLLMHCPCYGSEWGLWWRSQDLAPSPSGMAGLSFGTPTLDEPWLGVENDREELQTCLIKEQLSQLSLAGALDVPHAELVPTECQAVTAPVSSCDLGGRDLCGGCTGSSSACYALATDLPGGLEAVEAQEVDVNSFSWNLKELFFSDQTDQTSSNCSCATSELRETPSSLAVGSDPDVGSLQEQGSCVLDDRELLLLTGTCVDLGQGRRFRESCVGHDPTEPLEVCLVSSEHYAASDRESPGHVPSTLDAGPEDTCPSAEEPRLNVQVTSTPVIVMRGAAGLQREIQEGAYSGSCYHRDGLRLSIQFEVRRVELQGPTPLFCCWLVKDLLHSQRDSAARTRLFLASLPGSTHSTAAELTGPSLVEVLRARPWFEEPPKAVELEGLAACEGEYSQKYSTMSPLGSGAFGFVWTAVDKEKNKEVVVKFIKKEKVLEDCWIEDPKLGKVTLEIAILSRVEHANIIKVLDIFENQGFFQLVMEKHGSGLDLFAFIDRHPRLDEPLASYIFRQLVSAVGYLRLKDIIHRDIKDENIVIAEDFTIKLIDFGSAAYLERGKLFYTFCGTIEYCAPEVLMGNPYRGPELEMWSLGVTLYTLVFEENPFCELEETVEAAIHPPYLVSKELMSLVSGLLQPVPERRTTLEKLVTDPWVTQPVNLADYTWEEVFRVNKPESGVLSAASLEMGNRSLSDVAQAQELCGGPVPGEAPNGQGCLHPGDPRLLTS
Serine/threonine-protein kinase MARK2 (Homo sapiens), sequence (Q7KZI7 whole entry, the tested form may be a part): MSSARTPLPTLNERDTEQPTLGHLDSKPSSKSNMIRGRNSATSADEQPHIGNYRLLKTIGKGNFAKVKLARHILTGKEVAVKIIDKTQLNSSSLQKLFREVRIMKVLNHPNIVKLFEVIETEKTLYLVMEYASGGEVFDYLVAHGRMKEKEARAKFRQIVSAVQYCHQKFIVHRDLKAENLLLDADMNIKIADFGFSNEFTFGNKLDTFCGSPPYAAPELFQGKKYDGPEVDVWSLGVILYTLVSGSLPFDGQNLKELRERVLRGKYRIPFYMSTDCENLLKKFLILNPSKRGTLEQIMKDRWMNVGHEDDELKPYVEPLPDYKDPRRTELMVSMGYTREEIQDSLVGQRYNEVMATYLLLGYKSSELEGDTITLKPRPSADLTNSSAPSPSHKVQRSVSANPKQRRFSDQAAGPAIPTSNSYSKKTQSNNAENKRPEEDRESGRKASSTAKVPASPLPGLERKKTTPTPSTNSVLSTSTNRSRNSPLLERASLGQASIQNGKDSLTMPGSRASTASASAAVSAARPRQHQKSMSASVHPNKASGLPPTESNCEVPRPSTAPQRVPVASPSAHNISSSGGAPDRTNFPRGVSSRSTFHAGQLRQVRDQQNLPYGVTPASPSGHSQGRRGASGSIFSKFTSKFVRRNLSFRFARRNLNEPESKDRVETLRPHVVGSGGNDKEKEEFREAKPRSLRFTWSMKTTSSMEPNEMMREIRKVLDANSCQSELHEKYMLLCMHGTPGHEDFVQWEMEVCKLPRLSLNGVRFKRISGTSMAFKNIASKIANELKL

SMILES	inhibition [1] [%]	inhibition [2] [%]	inhibition [3] [%]	inhibition [4] [%]	inhibition [5] [%]	inhibition [6] [%]	inhibition [7] [%]	inhibition [8] [%]	inhibition [9] [%]	inhibition [10] [%]	inhibition [11] [%]	inhibition [12] [%]	inhibition [13] [%]	inhibition [14] [%]	inhibition [15] [%]	inhibition [16] [%]	inhibition [17] [%]	inhibition [18] [%]	inhibition [19] [%]	inhibition [20] [%]
CC(=O)Nc1cccc(C#Cc2cncnc2Nc2ccc(OCc3cccc(F)c3)c(Cl)c2)c1	0.33	1.37	-0.46	0.65	1.71	3.82	1.55	1.32	0.75	0.84	1.31	2.57	-1.69	0.16	-0.79	4.24	2.15	1.42	1.44	1.95
COC(=O)Nc1nc2ccc(Oc3ccc(NC(=O)Nc4cccc(Cl)c4)cc3)cc2[nH]1	0.42	1.55	0.95	1.88	4.58	1.21	1.57	-0.68	-1.08	-0.32	-1.04	-0.85	-1.87	0.18	-0.5	1.1	4.14	0.4	1.86	1.34
Cc1ccc(O)cc1Nc1ccnc2cc(-c3ccccn3)ccc12	4.34	0.71	-0.05	2.23	9.36	5.58	2.55	0.67	3.79	0.49	1.15	-0.3	-0.17	1.2	0.39	14.9	48.6	6.77	23.9	2.89
CS(=O)(=O)CCNCc1ccc(-c2ccc3ncnc(Nc4ccc(OCc5ccccc5)c(C(F)(F)F)c4)c3c2)o1	1.46	0	0.88	7.15	6.03	5.4	5.06	-0.57	1.31	0.54	1.13	-1.28	-0.2	1.1	1.66	4.5	6.16	4.8	2.29	0.23
CCN(CC)S(=O)(=O)c1ccc(OC)c(Nc2ncc(-c3ccccc3)o2)c1	0.33	1.24	1.76	-0.59	12.3	2.23	2.3	1.35	0.97	-0.31	0.18	2.06	3.12	0.51	0.24	1.24	6.72	3.3	2.83	1.32
N#Cc1c(NC(=O)CN2CCOCC2)sc2c1CCCC2	1.25	0.47	0.86	6	9.65	5.37	6.47	0.03	0.16	0.29	1.1	0.45	1.12	1.41	2.49	0.17	6.91	5.2	8.69	1.76
CC(C)(CO)CNC(=O)c1ccc2c(c1)/C(=N/Nc1ccc(S(N)(=O)=O)cc1)C(=O)N2	32.2	1.39	0.43	6.19	29.9	0.52	3.4	2.44	18.9	0.31	4.28	1.57	14.2	-0.02	-0.16	3.06	27.7	-1.9	36	21.7
O=C(O[C@H]1CN[C@H](C#Cc2cc3ncnc(Nc4ccc(Cc5ccccc5)cc4)c3s2)C1)N1CCOCC1	0.4	0.94	0.47	3.11	3.13	3.27	2.45	1.81	0.55	0.21	1.06	1.54	3.8	0.58	-0.05	0.92	-0.23	-0.21	-0.83	-0.27
O=C(Nc1n[nH]c2cc(-c3ccc(F)cc3)ccc12)C1CC1	2.24	-0.52	-1.02	3.89	6.4	6.96	2.35	0.88	3.11	-0.18	1.49	0.08	0.99	1.06	5.12	4.89	6.8	5.76	7.9	2.6
CCNC(=O)O[C@H]1CN[C@H](C#Cc2cc3ncnc(Nc4ccc(OCc5cccc(F)c5)c(Cl)c4)c3s2)C1	2.03	0.27	-1.53	0.81	0.44	3.66	0.88	0.78	0.26	-0.1	-0.15	-0.41	-2.78	0.89	0.04	9.17	7.09	4.37	4.15	1.48
CC(C)COC(=O)c1ccc2c(c1)/C(=C/Nc1ccc(S(N)(=O)=O)cc1)C(=O)N2	70.5	0.36	2.64	12.2	50.5	-1.63	16.4	3.92	27.8	0.83	5.85	8.76	48.8	-0.6	1.18	2.01	72.2	4.76	39.7	38.1
Cc1cccc(Nc2ncc(-c3ccccc3)o2)c1	6.99	-0.74	1.15	2.49	0.97	2.92	3.71	1.11	0.94	0.15	0.42	-0.05	1.97	1.69	0.97	3.47	12.8	-1.34	9.41	2.6
CCOc1ccc2c(-c3ccnc(Nc4cccc(C(F)(F)F)c4)n3)cnn2n1	0.82	0.62	0.46	2.65	6.48	3.64	3.92	-1.05	-1.35	0.55	-0.33	-1.1	-1.96	0.3	-0.41	2.46	3.82	2.86	3.43	2.13
CN(C)CCOc1ccc(-c2nc(-c3ccncc3)c(-c3ccc4c(c3)CC/C4=N\O)[nH]2)cc1	0.92	-0.26	0.36	1.18	7.7	3.65	5.28	1.13	1.48	-0.23	0.05	-0.36	2.58	1.42	1.59	2.53	3.64	6.15	2.63	1.69
